72 compounds from PubChem BioAssay AID488969 (Vanderbilt High Throughput Screening Facility, 2010) can be followed below.

Whole data set: some 110,000 compounds, median “z-score” near -0.1, cut for the highest 2% near 2. This is one part of a sample in which the highest values are shown more often than they occur. Calls of active or inactive are those of the source.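 How the source made its calls: active means z-score in the third read window above 3 or below -3; inactive means the rest.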

Sequence of Metabotropic glutamate receptor 8 (Rattus norvegicus) (P70579 whole entry, looked up): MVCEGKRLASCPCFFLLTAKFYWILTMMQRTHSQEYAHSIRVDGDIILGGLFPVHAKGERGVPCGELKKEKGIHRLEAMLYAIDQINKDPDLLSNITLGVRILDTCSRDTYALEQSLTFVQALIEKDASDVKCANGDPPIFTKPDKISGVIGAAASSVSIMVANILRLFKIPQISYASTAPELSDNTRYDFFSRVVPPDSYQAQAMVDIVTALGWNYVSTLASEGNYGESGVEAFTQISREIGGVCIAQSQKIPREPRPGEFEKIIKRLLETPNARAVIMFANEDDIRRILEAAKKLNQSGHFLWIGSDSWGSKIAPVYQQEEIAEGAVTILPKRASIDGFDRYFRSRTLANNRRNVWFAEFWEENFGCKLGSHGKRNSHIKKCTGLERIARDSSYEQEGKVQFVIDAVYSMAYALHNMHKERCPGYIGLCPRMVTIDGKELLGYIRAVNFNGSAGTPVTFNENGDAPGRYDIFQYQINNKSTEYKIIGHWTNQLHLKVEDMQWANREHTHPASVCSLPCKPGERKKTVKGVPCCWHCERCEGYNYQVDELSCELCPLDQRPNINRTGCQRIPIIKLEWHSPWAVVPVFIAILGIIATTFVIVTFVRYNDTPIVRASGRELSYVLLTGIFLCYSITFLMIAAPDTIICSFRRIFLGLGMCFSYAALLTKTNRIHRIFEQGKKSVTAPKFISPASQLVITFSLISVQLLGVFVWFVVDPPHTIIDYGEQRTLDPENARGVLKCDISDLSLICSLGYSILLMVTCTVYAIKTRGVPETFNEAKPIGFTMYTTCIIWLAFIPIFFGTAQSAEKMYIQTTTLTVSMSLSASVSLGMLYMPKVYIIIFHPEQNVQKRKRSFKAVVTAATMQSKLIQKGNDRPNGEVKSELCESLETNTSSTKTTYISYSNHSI

This test concerns the target Metabotropic glutamate receptor 8 (Rattus norvegicus) (UniProt P70579). The test can be described thus: mGluR8 Gi/Go-coupled signaling modulation – cell-based, rat, thallium flux, HTS, primary screen (AID 488969). Conditions: HEK293 rat mGluR8, GIRK (G protein-gated inwardly rectifying potassium channel) thallium flux, FluoZin2; at 10 µM; stronger effect = higher value.
For `O=C(COC(=O)Cc1ccccc1)NC12CC3CC(CC(C3)C1)C2`, the z-score is -0.0902. `CC(=NCCC(c1ccccc1)c1ccccc1)c1c(O)n(C)c(=O)n(C)c1=O`: the z-score was -0.488. In turn, `CCCCN1C(=O)/C(=C/C=C/c2ccco2)C(=O)NC1=S` gave a z-score of 0.136. In the case of `CC(C)N(CC(O)c1cccc([N+](=O)[O-])c1)C(C)C` (configuration not stated) it was -0.309; in that of `c1cc2c(cc1CCNC1CCCCCC1)OCO2`, 0.232.

Compound `COc1ccc(CC2C(=O)NC(=O)N(c3ccccc3)C2=O)c(OC)c1` (configuration not stated) returned a z-score of 0.821.

Compound `Cc1cccc(N2C(=O)NC(=O)/C(=C\c3cc(C)n(-c4sc5c(c4C#N)CCCC5)c3C)C2=O)c1C` displayed a z-score of 0.0132. In the case of `N#Cc1cc(F)c(N2CCNCC2)cc1Cl` it was 2.17; in that of `C[N+]1=C(/C=C/Nc2ccccc2)C(C)(C)c2ccccc21`, -1.45. Turning to `CCCCCn1c(=O)c(C(=O)Nc2c(C)n(C)n(-c3ccccc3)c2=O)c(O)c2ccccc21`, the z-score is -0.252.

Compound `Cc1cccc(N2C(=O)NC(=O)/C(=C\c3cccn3-c3ccc(Cl)cc3)C2=O)c1` gave a z-score of -0.0172. In the case of `CCOc1ccc(Br)c(C2(O)CC(C)N(C)CC2C)c1` (configuration not stated) it was 2.44; in that of `N#Cc1cc2c(nc1SCC(=O)Nc1cc(Cl)ccc1Cl)C1CCN2CC1`, -1.88. The value for `O=C(c1cc(S(=O)(=O)N2CCCCC2)ccc1F)N1CCC2(CC1)OCCO2` was -0.0595; that for `CCOc1cc(C2NCc3ccccc3-n3cccc32)ccc1O` (configuration not stated) was 1.71; that for `CC(Cc1ccccc1Sc1ccc(O)cc1)N(C)C` (configuration not stated) was 1.64. Compound `CCC(=NCCCN(CC)CC)c1c(O)n(C2CCCCC2)c(=O)[nH]c1=O` yielded a z-score of -0.25. Turning to `CCN1C(=O)C(=Cc2cc(C)n(C3CC3)c2C)C(=O)N(CC)C1=S`, the z-score was determined as -0.0808. The value for `Cc1ccc(N2C(=O)NC(=O)/C(=C\c3ccsc3)C2=O)cc1C` was -0.165; that for `CC(=O)Nc1ccc(OC(=O)c2ccccc2N)cc1` was 0.06. In the case of `CCC(C)N1C(=O)/C(=C/c2ccc3c(c2)CCN3CCCCl)C(=O)NC1=S` (configuration not stated) it was -0.358; in that of `c1ccc2c(CCNCc3ccc4c(c3)OCO4)c[nH]c2c1`, 2.19; in that of `Cc1cc(C=C2C(=O)N(C)C(=S)N(C)C2=O)c(C)n1C1CCCCC1`, -0.45. Compound `COc1ccc(C2NCc3ccc4c(c3-n3cccc32)OCO4)cc1O` (configuration not stated) showed a z-score of 2.45. As for `CC(=NCC1CCCO1)c1c(O)n(-c2ccccc2)c(=O)[nH]c1=O` (configuration not stated), the z-score is 0.0257. The value for `Cc1cc(C)c(-n2c(O)c(/C=N/N3CCCCC3c3cccnc3)c(=O)[nH]c2=O)c(C)c1` (configuration not stated) was -0.531; that for `CC(C)CN(CC(C)C)c1ccc(C=C2C(=O)NC(=S)NC2=O)cc1[N+](=O)[O-]` was 2.35. In the case of `N#Cc1c(Cl)nc(Cl)c2c1CCN(Cc1ccccc1)C2` it was -0.608. For `Cc1ccc(C(O)(C(=O)NNC(=O)CN2CCN(C)CC2)c2ccc(C)cc2)cc1`, the z-score was -0.00637. In the case of `C=C1N2CCC(CC2)C1(O)c1ccc(C)cc1` (configuration not stated) it was -0.123; in that of `CCN(CC)Cc1c[nH]c2ccccc12`, -0.122. Take `CNC(=O)OCCc1nccn1C`: the z-score is 3.02 (active).

With `N=c1c[n+](CC23CC4CC(CC(C4)C2)C3)[n-]o1`, the z-score amounted to 2.09.

Take `CN1/C(=C\C=C\C2=[N+](C)c3ccc4ccccc4c3C2(C)C)C(C)(C)c2ccccc21`: the z-score is 5.85 (active).

`Cc1cc(C(=O)N2CCC3(CC2)OCCO3)cs1` registered a z-score of 0.652. As for `CNCC1(c2ccccc2)CCCC1`, the z-score is 0.566.

`O=C(NC(=C(Cl)Cl)P(=O)(c1ccccc1)c1ccccc1)c1ccccc1`: the z-score is -0.29.

`Cn1cccc1/C=C1\C(=O)NC(=O)N(CCC2=CCCCC2)C1=O` came in with a z-score of -0.117. In the case of `CCNC(=O)C1OC(n2cnc3c(N)ncnc32)C(O)C1O` (configuration not stated) it was 2; in that of `COC(=O)C(O)(c1ccc(N=Cc2ccccc2O)c(C)c1)C(F)(F)F` (configuration not stated), 0.286.

As for `Cc1ccccc1C1=NCC(=S)Nc2ccc(Cl)cc21`, the z-score is 4.39 (active). In the case of `O=C(COc1ccccc1)c1cn(Cc2ccccc2)c2ccccc12` it was -0.418. `CC/C(=N\Nc1cccc2ccccc12)c1c(O)[nH]c(=O)[nH]c1=O`: the z-score was -0.114. The value for `c1ccc2c(CNC3CCCCCC3)c[nH]c2c1` was -0.0434. For the compound `O=[N+]([O-])c1cc2c(cc1CNCCc1ccc3c(c1)OCO3)OCO2`, the z-score is 0.309. The value for `Cc1nn(Cc2ccccc2)c(C)c1C=C1C(=O)NC(=O)NC1=O` was 2.1. `CN1C(=O)NC(=O)C2(Cc3ccccc3N3CCOCC32)C1=O` (configuration not stated) yielded a z-score of -0.307. The value for `CC1(C)CN=C(Nc2ccc(F)c(F)c2)S1` was -0.117. For `c1cc2c(cc1CCNC1C3CC4CC(C3)CC1C4)OCO2` (configuration not stated), the z-score came out at 2.3. Compound `CCN(CC)c1ccc(CN2CC=C(c3ccc(F)cc3)CC2)cc1` came in with a z-score of 0.0485.

For the compound `CCCCCSc1cc(OC)c(CCN)cc1OC`, the z-score was 1.67. The value for `O=C(c1cc([N+](=O)[O-])ccc1N1CCNCC1)N1CCOCC1` was -0.253.

`COc1ccc(CC2C(=O)NC(=O)NC2=O)c(OC)c1`: the z-score is 13.6 (active). The value for `CC1=NN(c2ccccc2)C(=O)C1/C=C1/C(=O)NC(=O)N(c2cccc(C)c2)C1=O` (configuration not stated) was -0.395.

For the compound `CCC(C)c1ccc(N2C(=O)NC(=O)/C(=C/c3cccn3CCOc3ccc(C)cc3)C2=O)cc1` (configuration not stated), the z-score was determined as 0.272. In the case of `N#Cc1ccc(N2CCNCC2)c(F)c1` it was 0.268. In the case of `CC(C)c1cccc(C(C)C)c1OCCn1ccnc1` it was 2.23; in that of `c1ccc(C2NCc3ccccc3-n3cccc32)cc1` (configuration not stated), -0.239. The value for `O=C1CN=C(c2ccccc2)c2ccccc2N1Cc1ccc(C(F)(F)F)cc1` was 0.646; that for `O=C1C2CCCN2C(c2ccc(Cl)c(Cl)c2)N1c1ccccn1` (configuration not stated) was -0.0899. The compound `CCOc1ccc(-n2c(O)c(C=NCCCn3ccnc3)c(=O)[nH]c2=O)cc1` registered a z-score of 0.0171. The value for `O=C(c1ccccc1F)c1cn(CC(=O)N2CCCCC2)c2ccccc12` was -0.152; that for `O=C(CN1CCOCC1)c1cccc2ccccc12` was -0.17. In the case of `Clc1ccc2c(c1)C(c1ccccc1Cl)=NCc1nnc(N3CCN(CCSc4ccccc4)CC3)n1-2` it was -0.487; in that of `CCCCCn1c(=O)c(C(=O)NCc2ccncc2)c(O)c2ccccc21`, -1.2; in that of `COc1ccc(CCN(C)Cc2c(F)cccc2F)cc1OC`, 0.419. As for `CC1=NN(c2ccccc2)C(=O)C1/C=C1\C(=O)NC(=O)N(c2cc(C)cc(C)c2)C1=O` (configuration not stated), the z-score stood at -0.0364. The value for `O=c1[nH]c2ccccc2c(=O)n1-c1cccc(Cl)c1` was -0.0839. In turn, `CCOC(C(=O)OCCC[N+](C)(CC)CC)(c1ccccc1)c1ccccc1` gave a z-score of 0.315. In turn, `Cc1ccc(OP(=O)(NCc2ccccc2)Oc2ccc(C)cc2)cc1` gave a z-score of -0.00664. The value for `C=CCn1c(O)c(/C=C2/C=CC=N2)c(=O)[nH]c1=O` was -0.219; that for `CCOc1ccc(N=Cc2c(O)n(C(C)(C)C)c(=O)[nH]c2=O)cc1` was -0.283.
